Measurements from the supplement of paper PMC11732987, “Enantioselective OTUD7B fragment discovery through chemoproteomics screening and high-throughput optimisation” (Communications Chemistry, 2025).

Legend:
Assay in all cases: log2 ratio of Biotin-Ahx-Ub-VS probe labelling (fragment/DMSO); higher = less target engagement (more negative = stronger competition), active = hit call of the paper (q ≤ 0.05, log2 ratio ≤ -1)
Details in all cases: compound concentration: 200 uM; treatment time: 3 h
USP34 = USP34 (UniProt Q70CQ2)
USP34, sequence (Q70CQ2 whole entry, the tested form may be a part): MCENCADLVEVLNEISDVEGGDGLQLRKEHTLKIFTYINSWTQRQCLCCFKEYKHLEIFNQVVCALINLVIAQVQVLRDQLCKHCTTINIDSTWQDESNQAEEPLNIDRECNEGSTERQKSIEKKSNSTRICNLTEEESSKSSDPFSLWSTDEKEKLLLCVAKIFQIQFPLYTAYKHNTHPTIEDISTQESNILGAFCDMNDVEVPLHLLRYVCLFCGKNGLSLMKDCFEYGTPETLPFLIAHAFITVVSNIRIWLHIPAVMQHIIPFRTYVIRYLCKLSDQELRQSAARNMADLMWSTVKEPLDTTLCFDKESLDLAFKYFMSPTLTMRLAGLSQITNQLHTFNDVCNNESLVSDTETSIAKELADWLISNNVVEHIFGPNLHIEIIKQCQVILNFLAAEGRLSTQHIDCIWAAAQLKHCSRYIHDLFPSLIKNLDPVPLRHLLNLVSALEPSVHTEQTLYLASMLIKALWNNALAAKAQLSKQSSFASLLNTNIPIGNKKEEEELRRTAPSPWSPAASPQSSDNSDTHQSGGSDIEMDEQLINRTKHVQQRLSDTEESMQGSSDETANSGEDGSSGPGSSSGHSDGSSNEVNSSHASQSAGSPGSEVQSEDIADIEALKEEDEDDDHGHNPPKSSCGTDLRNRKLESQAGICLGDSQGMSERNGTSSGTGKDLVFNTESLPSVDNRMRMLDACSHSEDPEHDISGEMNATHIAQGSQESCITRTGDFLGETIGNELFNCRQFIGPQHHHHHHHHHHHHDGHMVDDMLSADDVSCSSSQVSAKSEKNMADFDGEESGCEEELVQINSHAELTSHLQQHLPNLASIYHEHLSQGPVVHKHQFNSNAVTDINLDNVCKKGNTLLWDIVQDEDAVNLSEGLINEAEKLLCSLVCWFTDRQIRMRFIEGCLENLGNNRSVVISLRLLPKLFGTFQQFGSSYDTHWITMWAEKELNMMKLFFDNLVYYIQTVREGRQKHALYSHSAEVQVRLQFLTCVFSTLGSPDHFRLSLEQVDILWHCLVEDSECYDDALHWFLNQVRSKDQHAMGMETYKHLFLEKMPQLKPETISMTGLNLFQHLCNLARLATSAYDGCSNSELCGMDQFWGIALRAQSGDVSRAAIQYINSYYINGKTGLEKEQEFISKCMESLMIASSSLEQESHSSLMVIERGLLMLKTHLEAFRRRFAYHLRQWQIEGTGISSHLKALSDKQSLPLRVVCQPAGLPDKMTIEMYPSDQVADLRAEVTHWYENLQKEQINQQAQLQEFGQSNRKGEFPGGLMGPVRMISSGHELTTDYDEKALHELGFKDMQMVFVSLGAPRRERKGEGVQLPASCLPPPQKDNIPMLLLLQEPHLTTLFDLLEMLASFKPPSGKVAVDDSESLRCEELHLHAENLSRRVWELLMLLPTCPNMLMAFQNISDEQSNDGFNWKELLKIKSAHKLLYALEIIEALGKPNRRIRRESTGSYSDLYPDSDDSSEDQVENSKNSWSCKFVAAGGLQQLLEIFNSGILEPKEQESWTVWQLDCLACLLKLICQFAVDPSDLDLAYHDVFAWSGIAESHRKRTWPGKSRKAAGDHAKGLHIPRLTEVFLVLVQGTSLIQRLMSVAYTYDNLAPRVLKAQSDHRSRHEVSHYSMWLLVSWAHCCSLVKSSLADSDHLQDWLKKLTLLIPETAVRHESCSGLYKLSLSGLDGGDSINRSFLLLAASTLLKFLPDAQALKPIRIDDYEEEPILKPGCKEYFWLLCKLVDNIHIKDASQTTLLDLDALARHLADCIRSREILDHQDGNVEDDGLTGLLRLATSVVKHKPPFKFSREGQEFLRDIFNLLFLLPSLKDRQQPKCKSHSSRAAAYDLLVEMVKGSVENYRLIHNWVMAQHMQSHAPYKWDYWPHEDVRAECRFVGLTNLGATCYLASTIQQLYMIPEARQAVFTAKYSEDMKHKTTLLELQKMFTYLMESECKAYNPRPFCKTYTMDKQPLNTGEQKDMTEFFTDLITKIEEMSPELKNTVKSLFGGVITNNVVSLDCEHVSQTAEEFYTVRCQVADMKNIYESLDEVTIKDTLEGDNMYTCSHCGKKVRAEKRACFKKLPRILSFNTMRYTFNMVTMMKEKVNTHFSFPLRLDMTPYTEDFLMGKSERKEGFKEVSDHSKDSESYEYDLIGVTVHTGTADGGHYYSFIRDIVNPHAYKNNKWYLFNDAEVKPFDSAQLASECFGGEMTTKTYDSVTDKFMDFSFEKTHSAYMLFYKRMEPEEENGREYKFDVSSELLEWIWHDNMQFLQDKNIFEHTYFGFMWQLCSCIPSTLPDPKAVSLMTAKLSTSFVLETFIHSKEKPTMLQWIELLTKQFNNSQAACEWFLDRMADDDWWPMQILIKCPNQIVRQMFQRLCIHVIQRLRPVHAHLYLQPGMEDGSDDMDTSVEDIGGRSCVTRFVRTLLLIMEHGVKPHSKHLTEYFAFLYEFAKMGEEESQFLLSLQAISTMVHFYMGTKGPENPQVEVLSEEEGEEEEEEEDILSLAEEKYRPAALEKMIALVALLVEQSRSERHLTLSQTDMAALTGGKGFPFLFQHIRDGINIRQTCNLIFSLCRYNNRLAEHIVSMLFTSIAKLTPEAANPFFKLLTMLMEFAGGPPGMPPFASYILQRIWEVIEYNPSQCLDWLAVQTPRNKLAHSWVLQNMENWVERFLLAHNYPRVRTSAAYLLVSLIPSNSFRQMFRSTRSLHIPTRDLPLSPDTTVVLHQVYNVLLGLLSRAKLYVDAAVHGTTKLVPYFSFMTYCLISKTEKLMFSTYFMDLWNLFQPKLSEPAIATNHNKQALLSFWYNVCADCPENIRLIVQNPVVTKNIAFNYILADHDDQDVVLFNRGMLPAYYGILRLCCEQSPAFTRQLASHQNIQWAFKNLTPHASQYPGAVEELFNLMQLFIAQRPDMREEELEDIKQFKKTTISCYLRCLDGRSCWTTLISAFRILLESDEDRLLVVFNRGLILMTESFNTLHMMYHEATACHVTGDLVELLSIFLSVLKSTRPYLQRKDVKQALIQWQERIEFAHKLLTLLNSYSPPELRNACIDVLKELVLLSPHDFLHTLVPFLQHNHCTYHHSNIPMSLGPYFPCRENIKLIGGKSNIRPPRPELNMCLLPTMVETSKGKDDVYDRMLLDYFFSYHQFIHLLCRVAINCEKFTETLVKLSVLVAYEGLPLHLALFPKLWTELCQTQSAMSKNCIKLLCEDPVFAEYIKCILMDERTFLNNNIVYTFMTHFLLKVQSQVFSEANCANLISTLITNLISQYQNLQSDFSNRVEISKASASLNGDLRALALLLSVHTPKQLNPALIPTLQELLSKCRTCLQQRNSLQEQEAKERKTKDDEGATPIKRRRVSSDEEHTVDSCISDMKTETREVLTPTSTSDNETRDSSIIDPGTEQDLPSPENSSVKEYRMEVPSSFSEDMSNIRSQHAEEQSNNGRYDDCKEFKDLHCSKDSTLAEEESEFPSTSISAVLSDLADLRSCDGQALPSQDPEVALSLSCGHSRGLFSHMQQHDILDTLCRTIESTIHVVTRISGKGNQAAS
In short: (§1)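 Average log2 ratios of fragment over vehicle were obtained by unpaired t-test from global-median-normalised Spectronaut label-free quantities. Proteins with ≥2 unique peptides were included. HEK293T lysate (495 µg per sample) was treated in triplicate with fragment at 200 µM or vehicle for 3 h, then with Biotin-Ahx-Ub-VS at 0.5 µM final for 1 h, and labelled DUBs were NeutrAvidin-enriched and run by diaPASEF LC-MS/MS.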

USP36 = biological target: T1, USP36 (UniProt Q9P275)
T1 sequence (whole entry): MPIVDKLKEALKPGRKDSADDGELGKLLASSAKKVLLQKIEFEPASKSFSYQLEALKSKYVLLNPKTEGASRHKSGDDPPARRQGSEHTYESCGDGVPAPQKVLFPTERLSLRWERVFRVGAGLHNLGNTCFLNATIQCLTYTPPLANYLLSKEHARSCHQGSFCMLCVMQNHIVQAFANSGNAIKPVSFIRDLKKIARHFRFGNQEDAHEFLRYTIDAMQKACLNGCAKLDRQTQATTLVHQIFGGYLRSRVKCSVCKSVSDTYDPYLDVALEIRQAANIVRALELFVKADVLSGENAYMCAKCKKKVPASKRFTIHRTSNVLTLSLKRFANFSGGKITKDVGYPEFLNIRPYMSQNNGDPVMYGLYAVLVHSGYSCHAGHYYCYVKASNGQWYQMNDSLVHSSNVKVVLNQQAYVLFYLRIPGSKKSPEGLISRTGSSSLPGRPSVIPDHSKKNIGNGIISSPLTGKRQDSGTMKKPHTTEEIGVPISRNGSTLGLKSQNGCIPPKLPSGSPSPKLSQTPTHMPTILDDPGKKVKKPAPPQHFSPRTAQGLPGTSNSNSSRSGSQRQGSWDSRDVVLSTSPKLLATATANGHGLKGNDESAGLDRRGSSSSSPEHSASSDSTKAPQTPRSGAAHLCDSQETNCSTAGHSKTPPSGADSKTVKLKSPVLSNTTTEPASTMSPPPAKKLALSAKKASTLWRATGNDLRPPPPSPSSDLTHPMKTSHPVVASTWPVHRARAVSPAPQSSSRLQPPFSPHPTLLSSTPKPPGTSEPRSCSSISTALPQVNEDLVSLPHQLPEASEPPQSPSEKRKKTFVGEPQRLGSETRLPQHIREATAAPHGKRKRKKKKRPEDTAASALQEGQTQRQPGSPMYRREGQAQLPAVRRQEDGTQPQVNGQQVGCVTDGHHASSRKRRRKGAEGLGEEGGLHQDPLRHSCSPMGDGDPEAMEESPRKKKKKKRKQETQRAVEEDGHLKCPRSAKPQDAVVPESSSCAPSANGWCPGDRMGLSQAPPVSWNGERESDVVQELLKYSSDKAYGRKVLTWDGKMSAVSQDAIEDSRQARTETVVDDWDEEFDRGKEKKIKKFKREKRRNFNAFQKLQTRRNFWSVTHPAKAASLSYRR
In short: as §1

USP38 = biological target: T2, USP38 (UniProt Q8NB14)
T2 sequence (whole entry): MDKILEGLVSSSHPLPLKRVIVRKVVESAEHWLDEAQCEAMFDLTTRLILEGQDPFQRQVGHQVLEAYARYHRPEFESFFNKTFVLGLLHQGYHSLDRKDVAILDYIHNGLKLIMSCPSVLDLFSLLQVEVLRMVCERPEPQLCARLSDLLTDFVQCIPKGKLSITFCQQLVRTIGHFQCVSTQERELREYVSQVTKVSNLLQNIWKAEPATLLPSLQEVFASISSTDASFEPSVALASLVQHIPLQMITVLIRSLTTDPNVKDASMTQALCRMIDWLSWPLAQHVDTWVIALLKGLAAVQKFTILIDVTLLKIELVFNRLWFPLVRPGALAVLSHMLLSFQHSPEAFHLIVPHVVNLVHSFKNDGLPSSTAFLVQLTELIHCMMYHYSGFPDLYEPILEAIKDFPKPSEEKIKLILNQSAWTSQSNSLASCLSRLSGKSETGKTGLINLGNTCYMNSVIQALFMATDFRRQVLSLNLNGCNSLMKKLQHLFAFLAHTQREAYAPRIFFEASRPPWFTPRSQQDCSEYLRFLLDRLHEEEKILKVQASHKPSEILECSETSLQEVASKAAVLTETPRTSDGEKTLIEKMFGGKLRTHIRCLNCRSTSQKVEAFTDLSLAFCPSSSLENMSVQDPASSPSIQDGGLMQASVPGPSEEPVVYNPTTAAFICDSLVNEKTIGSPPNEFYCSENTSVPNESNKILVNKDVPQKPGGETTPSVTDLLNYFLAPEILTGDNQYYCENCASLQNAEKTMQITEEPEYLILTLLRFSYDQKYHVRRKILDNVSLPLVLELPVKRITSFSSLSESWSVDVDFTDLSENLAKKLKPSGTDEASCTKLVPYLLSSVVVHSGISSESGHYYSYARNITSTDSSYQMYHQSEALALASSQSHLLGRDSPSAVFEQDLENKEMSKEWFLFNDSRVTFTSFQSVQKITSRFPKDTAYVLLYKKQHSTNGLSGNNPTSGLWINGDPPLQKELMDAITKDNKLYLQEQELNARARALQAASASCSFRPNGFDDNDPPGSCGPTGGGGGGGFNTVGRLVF
In short: as §1

USP39 = biological target: T3, USP39 (UniProt Q53GS9)
T3 sequence (whole entry): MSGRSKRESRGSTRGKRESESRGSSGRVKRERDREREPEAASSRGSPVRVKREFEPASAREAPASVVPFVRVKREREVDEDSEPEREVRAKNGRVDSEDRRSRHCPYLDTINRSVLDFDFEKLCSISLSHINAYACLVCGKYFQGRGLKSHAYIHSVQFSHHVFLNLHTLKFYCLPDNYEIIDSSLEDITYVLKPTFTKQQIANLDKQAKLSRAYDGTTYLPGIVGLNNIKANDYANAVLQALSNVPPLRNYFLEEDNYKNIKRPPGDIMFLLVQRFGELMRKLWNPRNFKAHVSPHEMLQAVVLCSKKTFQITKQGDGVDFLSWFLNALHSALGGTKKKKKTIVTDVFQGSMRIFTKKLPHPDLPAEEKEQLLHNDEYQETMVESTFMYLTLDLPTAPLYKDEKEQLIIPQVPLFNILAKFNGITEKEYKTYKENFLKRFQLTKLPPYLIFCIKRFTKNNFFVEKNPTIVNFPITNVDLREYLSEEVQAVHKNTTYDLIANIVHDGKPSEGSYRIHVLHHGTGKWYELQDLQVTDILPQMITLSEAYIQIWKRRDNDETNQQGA
In short: as §1

USP4 = biological target: T4, USP4 (UniProt Q13107)
T4 sequence (whole entry): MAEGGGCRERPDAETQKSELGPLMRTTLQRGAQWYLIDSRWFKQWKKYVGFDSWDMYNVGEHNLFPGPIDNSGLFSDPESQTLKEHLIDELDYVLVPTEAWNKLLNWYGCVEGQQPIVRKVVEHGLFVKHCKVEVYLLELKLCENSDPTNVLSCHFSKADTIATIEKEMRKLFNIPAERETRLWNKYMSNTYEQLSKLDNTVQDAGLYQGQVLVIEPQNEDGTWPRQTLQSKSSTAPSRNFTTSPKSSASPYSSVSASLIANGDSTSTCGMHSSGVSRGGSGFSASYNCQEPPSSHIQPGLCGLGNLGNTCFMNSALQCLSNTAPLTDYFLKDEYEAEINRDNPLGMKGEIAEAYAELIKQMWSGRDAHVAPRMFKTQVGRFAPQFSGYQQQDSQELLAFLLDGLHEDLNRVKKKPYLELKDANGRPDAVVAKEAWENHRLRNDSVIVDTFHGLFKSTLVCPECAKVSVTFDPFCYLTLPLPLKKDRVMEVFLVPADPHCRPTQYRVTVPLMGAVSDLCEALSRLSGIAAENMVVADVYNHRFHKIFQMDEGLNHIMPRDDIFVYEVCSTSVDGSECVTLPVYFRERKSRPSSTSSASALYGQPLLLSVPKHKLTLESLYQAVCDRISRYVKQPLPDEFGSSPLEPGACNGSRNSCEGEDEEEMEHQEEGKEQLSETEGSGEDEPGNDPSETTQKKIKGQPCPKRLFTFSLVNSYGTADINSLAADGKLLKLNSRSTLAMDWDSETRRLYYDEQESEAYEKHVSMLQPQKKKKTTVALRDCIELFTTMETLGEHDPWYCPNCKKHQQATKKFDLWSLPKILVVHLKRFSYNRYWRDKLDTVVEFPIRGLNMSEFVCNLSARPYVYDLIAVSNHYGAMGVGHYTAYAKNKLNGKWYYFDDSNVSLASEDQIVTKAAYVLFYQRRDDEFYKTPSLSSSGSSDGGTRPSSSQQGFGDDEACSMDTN
In short: as §1

Measured: log2 ratio of Biotin-Ahx-Ub-VS probe labelling

CCN(Cc1ccc(C#N)cc1F)C(=O)CCl
inactive: USP34 -0.454 | USP36 -0.0792 | USP38 -0.292 | USP39 -0.0856 | USP4 -0.105
